# Hits are enriched below; roughly 2.8% of the tested compounds scored in any of these assays.
# PP1 counter – PP1-alpha (human) inhibition in PP5 counter-screen; purified PP1alpha, OMFP fluorescence; actives 0.9% (n = 320,000); AID 2235; inhibition, % at 6.7 µM; P62136;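 active means inhibition above the mean inhibition of all tested compounds plus 3 SD, computed separately for each screening campaign, cut at about 15% in these data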
# Target sequence (P62136 whole entry, looked up): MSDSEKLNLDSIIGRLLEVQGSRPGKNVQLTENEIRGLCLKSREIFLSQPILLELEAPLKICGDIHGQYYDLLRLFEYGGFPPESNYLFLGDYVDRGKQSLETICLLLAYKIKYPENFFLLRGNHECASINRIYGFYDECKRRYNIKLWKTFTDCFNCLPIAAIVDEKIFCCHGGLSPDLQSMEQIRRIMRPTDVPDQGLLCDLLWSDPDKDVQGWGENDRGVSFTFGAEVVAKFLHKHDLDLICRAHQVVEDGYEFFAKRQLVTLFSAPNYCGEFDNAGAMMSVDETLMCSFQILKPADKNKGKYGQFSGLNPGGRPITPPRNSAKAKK
# KLK7 zymogen act – proKLK7 (human) activation, primary screen. AID 652039. purified proKLK7, EDANS-DABCYL substrate fluorescence; 100% is mature enzyme control, 0% vehicle. P49862. actives 0.9% (n = 370,000). activation, % at 7 µM;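 active means activation above the mean of all tested compounds plus 3 SD, computed per campaign excluding outliers beyond control limits, cut at about 13% in these data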
# Target sequence (P49862 whole entry, looked up): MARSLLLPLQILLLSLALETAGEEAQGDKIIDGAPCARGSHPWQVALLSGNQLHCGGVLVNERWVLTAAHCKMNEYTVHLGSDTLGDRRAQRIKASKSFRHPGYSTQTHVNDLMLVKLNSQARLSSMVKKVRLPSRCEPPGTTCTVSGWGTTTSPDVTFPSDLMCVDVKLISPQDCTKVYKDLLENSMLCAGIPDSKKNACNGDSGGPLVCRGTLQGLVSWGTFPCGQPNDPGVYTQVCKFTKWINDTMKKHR
# NR1D1 modulator – modulators of human Rev-erb alpha DNA binding; P20393; Rev-erbα–FITC-DNA binding, fluorescence polarization, 90 min; activity, % at 10 µM; actives 0.79% (n = 370,000); AID 1259318;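 active means activity above about 14%, limit read from the data; passing the limit was not always enough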;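 further: 0% = DMSO wells with 35 nM protein and 100% = DMSO wells with 750 nM protein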
# JMJD2C inh – blocks human GASC-1 demethylase activity | Q9H3R0 | GST-JMJD2C(1-420) H3K9me3 demethylation, DELFIA europium | inhibition, % at 2.35 µM | actives 0.069% (n = 330,000);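 active means more than half of a compound's replicate wells show inhibition beyond 50%, single wells judged on their own value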;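 further: signal counts dimethyl H3K9 product captured on neutravidin plate; 0% = median of DMSO wells and 100% = 0.3 times that DMSO median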
# PP5 primary – inhibitors of human protein phosphatase 5 (PP5) | purified PP5c, OMFP substrate fluorescence | inhibition, % at 6.7 µM | P53041 | actives 0.18% (n = 320,000);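 active means inhibition above the campaign's mean inhibition across all tested compounds plus 3 SD, cut at about 9.5% in these data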;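 further: 0% = DMSO only and 100% = 100 µM cantharidin control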
# PG9 Ab binder – small molecules binding HIV-1 gp120 antibody PG9 | TR-FRET gp120-PG9 antibody binding | inhibition, % at 6.7 µM | actives 0.43% (n = 360,000); in the data active means inhibition above about 8.5%
# NR1D1 mod conf – confirmation of modulators of human Rev-erb alpha DNA binding; activation, % at 25 µM; AID 1259319; Rev-erb alpha FITC-DNA binding, fluorescence polarization, 90 min; actives 61% (n = 3,000); shares compounds with NR1D1 modulator;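 active means activation at or above a set limit, or at least 3 SD above the negative control mean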;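 further: 0% = 35 nM protein with DMSO and 100% = 750 nM protein high control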
# RORg DNA counter – RORgamma DNA-binding activity, dose-response counter-screen | actives 8% (n = 910) | shares compounds with NR1D1 modulator | purified RORgamma protein-FITC-DNA binding, fluorescence polarization | AID 1259320 | IC50, µM;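 active means Compounds whose fitted half-maximal concentration for disrupting protein-DNA binding is below 10 micromolar; the record names Rev-erb in its text, so the target is in doubt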
# * = called active by the depositor; i = inactive; . = not tested or not shown.
SMILES,PP1 counter,KLK7 zymogen act,NR1D1 modulator,JMJD2C inh,PP5 primary,PG9 Ab binder,NR1D1 mod conf,others
Cc1ccc2c(c1)c(/C=C/c1cc[n+](C)cc1)c(C)n2C,.,1,280*,-2,.,-31,224*,RORg DNA counter=i
COc1ccc2cc(C3CC(c4cccs4)=NN3C(C)=O)c(Cl)nc2c1 (centres undefined),0,-1,41*,15,1,1,32*,RORg DNA counter=>40
O=C1c2ccccc2C(=O)N1c1ccc(Cl)cc1,0,.,.,2,2,.,.,
O=C(CCn1c(=O)c2cccn2c2cccnc21)NCc1cccc(Cl)c1,-1,0,64*,3,4,-2,64*,RORg DNA counter=4.3*
CCOC(=O)c1sc(NC(=O)CN2C(=O)NC3(CCC(C)CC3)C2=O)c(C(=O)OCC)c1C (centres undefined),-2,0,36*,8,1,0,20*,
Cc1sc2c(c1C)c(=O)n(-c1ccc(Cl)cc1)c(=O)n2Cc1cc(=O)n2ccccc2n1,-3,0,37*,9,3,-1,27*,
C=CCOc1cccc(C2C(C(=O)c3ccco3)=C(O)C(=O)N2Cc2cccnc2)c1 (centres undefined),-1,1,4,23,1,6,.,
Cc1cnc(NC(=O)c2cc3c(C)nn(-c4ccccc4)c3s2)s1,1,-1,40*,-44,2,8,35*,RORg DNA counter=>40
Cc1cc(OCc2nn[nH]n2)c2c(C)c(Cc3ccccc3)c(=O)oc2c1,7,-15,9,-26,1,0,.,
O=C(CN1C(=O)NC(Cc2ccccc2)C1=O)Nc1ccc(OC(F)(F)F)cc1 (centres undefined),-3,0,14*,-4,4,0,-7,
Cc1sc2ncnc(SCC(=O)N3c4ccccc4Sc4ccc(Cl)cc43)c2c1C,-1,0,132*,-4,1,-3,17*,
CCc1noc(C)c1C(=O)OCC(=O)N(CC)c1c(N)n(Cc2ccccc2)c(=O)[nH]c1=O,-6,0,-3,.,3,0,.,
CN(/N=C/c1cccnc1)c1cnn(-c2ccc(F)c(Cl)c2)c(=O)c1Cl,-3,1,26*,1,-2,-33,6,
COc1cc2c(cc1[N+](=O)[O-])-c1ccc([N+](=O)[O-])cc1C2,.,0,90*,.,.,-2,12*,
COc1cc(/C=C2\SC(=Nc3ccccc3OC)NC2=O)ccc1O,6,-1,9,-4,2,-6,.,
Cc1ccc(Cl)cc1N1CCN(Cc2nc3c(c(=O)[nH]c(=O)n3C)n2Cc2ccccc2F)CC1,-2,0,29*,2,2,-3,19*,
CC(=O)N1c2cc(S(=O)(=O)Nc3c(C)n(C)n(-c4ccccc4)c3=O)c(Br)cc2CC1C (centres undefined),.,0,0,.,.,.,.,
COc1ccc(-n2c(SCC(=O)NC3CCCCC3)nc3ccsc3c2=O)cc1,0,-1,49*,10,-1,1,33*,RORg DNA counter=>40
COc1cc(N=Nc2ccc(C)cc2S(N)(=O)=O)c(C)cc1N,.,-1,25*,.,.,0,21*,
Cc1ccccc1C(=O)N(C)[C@H]1C[C@H]2c3[nH]c4c(-c5ccccc5)cccc4c3CCN2C(=O)[C@H]1[C@H](C)O,.,2,13*,.,.,1,2,
O=C(CSc1nnc(-c2cccs2)n1-c1ccccc1)N1CCCc2ccccc21,-2,0,110*,2,0,3,101*,RORg DNA counter=i
O=C(NCC1CCCO1)c1nn2c(C(F)(F)F)cc(-c3cccs3)nc2c1Br (centres undefined),0,-1,26*,-18,2,1,18*,
CC1CCCCN1S(=O)(=O)c1ccc(C(=O)Nc2nnc(C3=COCCO3)o2)cc1 (centres undefined),13,0,-1,-13,1,-1,.,
COc1cc2sc3ccc(C#Cc4ccccn4)cc3c(=O)c2cc1OC,3,-5,26*,-3,3,-3,27*,
COC(=O)[C@]12C[C@H](CC(=O)NCCc3ccccc3OC)C(=O)N(Cc3ccc(Cl)cc3Cl)C1=C[C@H](C(C)C)O[C@@H]2C1CC1,.,0,8,.,.,.,.,
SMILES,PP1 counter,KLK7 zymogen act,NR1D1 modulator,JMJD2C inh,PP5 primary,PG9 Ab binder,NR1D1 mod conf,others
O=C(CSc1nnc(-c2cccnc2)n1-c1ccccc1)Nc1ccc2c(c1)OCCO2,.,0,-7,.,.,.,.,
COc1cc(C(=O)Nc2nc(-c3ccc(Cl)cc3)c(C)s2)ccc1OCC(=O)Nc1ccc(F)cc1,0,0,122*,-4,-2,0,125*,RORg DNA counter=>40
COc1ccc(CNC(=O)CN(C(=O)c2snc(C(N)=O)c2N)c2ccc(F)cc2)cc1,7,0,-4,-5,-2,-2,.,
COC(=O)c1cc2c(c3c4cc(OC)ccc4n(S(=O)(=O)c4ccc(F)cc4)c13)C(=O)N(Cc1ccccc1)C2,.,-3,1,.,.,0,.,
C[C@H]1[C@@H](OC(=O)NCc2ccccc2Cl)CC[C@@]23CCCN2C(=O)CCC[C@@H]13,.,.,1,.,.,.,.,
O=C(Nc1ccc2oc(-c3ccccc3)nc2c1)c1ccc2c(c1)OCCO2,-1,12,8,-35,2,-3,.,
CC1CCN(Cc2cc(=O)oc3ccc(C(C)C)cc23)CC1,0,-1,22*,4,0,1,33*,RORg DNA counter=>40
CCCCCc1ccc(OCCCC[n+]2ccc(C)cc2)c(CCCCC)c1,14,0,21*,4,0,0,25*,
COc1cc(OC)c(N(C)S(=O)(=O)c2cccc(C(=O)OCc3c(C)noc3C)c2)cc1Cl,1,0,23*,3,0,0,37*,RORg DNA counter=i
COC(=O)c1ccc(C(=O)Nc2ccc3nc(-c4ccncc4)[nH]c3c2)cc1,4,-38,5,-1,-6,-1,.,
CC(=O)Nc1sc2c(c1-c1cc3ccccc3o1)CCNC2,.,.,1,.,.,.,.,
Nc1[nH]c(C(=O)c2ccccc2)c(-c2ccc(O)cc2)c1C(=O)NCCc1c[nH]c2ccccc12,.,.,4,.,.,.,.,
CC(C)Cc1ccc(-c2cc3nc(NCCc4ccc(S(N)(=O)=O)cc4)ccn3n2)cc1,.,-2,35*,.,.,-1,24*,
CCc1ccc(C(=O)COC(=O)c2ccc(-c3nnc(-c4ccccc4)o3)cc2)cc1,-3,0,23*,10,-3,-3,8,
Cc1ccc(CN2CC(N3CCC[C@@H]3C)CS2(=O)=O)cc1 (some centres undefined),.,0,1,.,.,-1,.,
CCOP(=O)(OCC)c1nc(-c2ccccc2Cl)oc1N1CCOCC1,-4,0,-2,-3,1,-4,.,
Cc1cc(Cl)ccc1Oc1ncc(-c2ccc(Cl)cc2)cn1,1,0,24*,0,1,-2,18*,
O=C(NCc1ccccc1)C(c1cc2ccccc2o1)n1c(=O)c(-c2ccccc2)nc2ccccc21 (centres undefined),.,0,47*,.,.,-2,28*,RORg DNA counter=>40
